# Screening results (PubChem BioAssay)
# VACV E9 pol inh: vaccinia E9 polymerase processive synthesis inhibitors, primary screen, biochemical, absorbance | 0.94% of 46,000 active | Vaccinia virus DNA polymerase (E9) processive complex | AID 493162, 2011 | normalized absorbance, % (no concentration beside the values) | in vitro processive DNA synthesis, absorbance read-out; stronger effect = lower value; in the data active means normalized absorbance mostly below about 85%, no sharp cut-off; inactive means mostly above about 86%
# The depositor's hits bear a star. The full list was thinned out, with hits kept by preference.
SMILES,VACV E9 pol inh
O=C1NC(=O)/C(=C\c2ccccc2)S1,74.1*
CCOc1cc(CNc2ccc(NC(=O)CC)cc2)ccc1OCc1cccs1,100.9
N#CC1=C(SCc2ccccc2)SC(c2ccccc2O)NC1=O (centres undefined),49.9*
O=C(COC(=O)C(Cc1ccccc1)N1C(=O)c2ccccc2C1=O)c1ccc(Br)cc1 (centres undefined),100.1
NC(=O)CCN1CCn2c1nc1ccccc12,100.3
CCN(CC)Cn1nc2c3c(cccc3c1=O)-c1ccccc1-2,56.6*
CCOC(=O)c1cnc2c(ccc3ccccc32)c1NCC(C)C,100.2
CCc1ccc(NS(=O)(=O)c2ccc3c(c2)OCCN3C)cc1,95.4
CCc1ccc(/C=C2\SC(=S)N(CCCC(=O)NC3CCCC3)C2=O)cc1,101.1
Nc1nc(-c2ccccc2)c(-c2nc3ccccc3[nH]2)s1,93.9
CCCCC1CCC(c2ccc(C(=O)O)cc2)CC1 (centres undefined),51.0*
Cc1nn(C(C)(C)C)c(OC(=O)c2ccccc2)c1Sc1ccccc1,87.7
O=C(Nc1ccc(N2CCCCC2)cc1)Nc1cccc(Cl)c1Cl,112.4
COC(=O)c1cccc2c1-c1ccccc1/C2=N/O,57.6*
O=C(NC(Cc1ccccc1)C(=O)Nc1nc(-c2ccccc2)cs1)Oc1ccccc1 (centres undefined),99.9
Cc1ccc(Nc2cc(C(=O)NCCC(C)C)c3ccccc3n2)cc1C,71.1*
CCOC(=O)N1CCN(C(=O)c2cc(Nc3ccc(OC)cc3OC)nc3ccccc23)CC1,96.7
CCOC(=O)CN1C(=O)S/C(=C\c2ccccc2OCc2ccccc2F)C1=O,99.3
Cc1ccc2c(c1)N(C(=O)N1CCC(C(=O)O)CC1)CC(C)O2 (centres undefined),93.6
COc1ccc2c(c1)c(OC)[n+](C)c1c3cc4c(cc3ccc21)OCO4,76.9*
CCOc1cccc(=NC2CCCCC2)c2c(C)n(C)c(C)c12,89.3*
COc1cc(/C=C2/SC(=Nc3cccc(Cl)c3Cl)NC2=O)cc(OC)c1OC,102.7
CN(c1ccc(O)cc1)S(=O)(=O)c1ccccc1,91.7
NC(=Nc1ccccc1)NC(=O)c1nc(Cl)c(N)nc1N,50.8*
Cc1cccc(CN2CCN(C(=O)CC(C)C)CC2)c1,59.3*
SMILES,VACV E9 pol inh
N#Cc1ccc(C(=O)N2CCN(c3ccccc3)CC2)cc1,100.4
CCOc1ccc(OCC)c(S(=O)(=O)N2CCN(c3ccccc3)CC2)c1,74.2
Cc1ccc(OCC(=O)NC(Cc2c[nH]c3ccccc23)C(=O)O)cc1 (centres undefined),93.7
Cc1ccc2oc(=O)c3cc(C(=O)NCCN4CCCCC4C)sc3c2c1 (centres undefined),62.3*
CCOc1ccccc1C(=O)NC1CCCCCC1,99.4
[O-][n+]1ccccc1SC/C=C/c1ccccc1,97.5
Cc1ccc(C(=O)N2N=C3c4ccccc4S(=O)(=O)N3C2N(C)C)cc1 (centres undefined),100.4
CCN(CC)C(=O)c1cc(-c2ccco2)nc2ccccc12,87.2
Cc1ccc(Sc2cnc3ccccc3n2)cc1,118.7
CCn1c2ccccc2c2cc(N)ccc21,92.3
O=C(c1ccc(F)cc1F)N1CCN(C(=O)c2ccc(F)cc2F)CC1,91.4
COC(CNC(=O)c1ccc2c(c1)N(Cc1ccc(Cl)cc1)CCS2)OC,93.9
CC(=O)OCc1ccccc1Oc1cccc(Cl)c1,109.7
O=C(CSc1ccccn1)Nc1cc(Cl)cc(Cl)c1,80.8
NS(=O)(=O)c1ccc2nc(NC(=O)C3CCCCC3)sc2c1,99.0
CCN(CC)C(=O)Cc1nc(-c2ccc(OC)cc2)no1,99.4
COc1ccc2cc3cc(C(=O)NCCC4=CCCCC4)sc3nc2c1,102.9
Cc1nc2sc(C(c3ccccc3)N3CCC(C)CC3)c(O)n2n1 (centres undefined),99.7
CC(C)NC(=O)c1cc(Cl)cc(Cl)c1,100.5
COC(=O)c1ccc2nc(NC(=O)C(C)C)sc2c1,100.7
CCOC(=O)N1CCC(NC(=O)Cn2nc(CC)n3c(cc4sc(CC)cc43)c2=O)CC1,101.2
CC(=O)N[C@@H](Cc1c[nH]c2ccccc12)C(=O)O,100.2
N#CCC(=O)NCCN1CCOCC1,102.2
O=C(O)c1ccc2c(c1)NC(=O)C1CCCN21 (centres undefined),47.5*
Cn1ccnc1C(=O)c1cc(-c2ccco2)nc2ccccc12,84.1
SMILES,VACV E9 pol inh
CC(C)CCNC(=O)c1cc(Sc2ccc(F)cc2)nc2ccccc12,91.0
C/C(=N\N)c1ccc2ccccc2c1,83.0*
c1c2c(cc3sc(N4CCOCC4)nc13)OCCO2,98.3
COC(=O)CSC1=C(C#N)C(=O)NC(c2ccccc2O)S1 (centres undefined),90.7
CCN(CC)CCCOc1cccc2ccccc12,103.2
CC(=O)N1CC(C)Sc2cc(S(=O)(=O)N(C)c3ccc(C)cc3)ccc21 (centres undefined),101.5
CCn1c(=NC(=O)Cc2ccccc2)sc2cc(Br)ccc21,98.1
Oc1ccc(Br)cc1C=NCc1ccccc1,97.5
O=C(Nc1c(F)cccc1Cl)N1CCCC1,89.7
N/C(=N\c1nc2ccccc2s1)NC(=O)c1cccc(Cl)c1,99.4
O=C(CCC(=O)N1CCc2ccccc2C1)N1CC=C(c2c[nH]c3ccccc23)CC1,106.5
Cc1nnc(Sc2cc(C(=O)NCc3ccccn3)c3ccccc3n2)s1,98.1
